CYP2C19 activ: increases human CYP2C19 enzyme activity. activation factor at 5 µM. 96,000 tested, under 10 active. recombinant CYP2C19, luciferin-H EGE luminescence; active compounds read high; 0 = fully inhibited enzyme, 1 = untreated enzyme. AID 1025;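 active = activation factor of at least 2 at 5 µM in the primary screen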;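 also: 0 = wells with 2.5 mM tranylcypromine and 1 = vehicle-only wells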
CD11b adhes enh: increases human CD11b/CD18 adhesion to fibrinogen; K562 CD11b/CD18 adhesion to fibrinogen, ATPlite luminescence; P05107+P11215; activation, % at 10 µM; actives 0.07% (n = 93,000);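 active = 10 µM primary screen giving 50% or more activity, confirmed by 40% or more on retest at that dose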
Target sequence (P05107 whole entry, looked up, other chains not shown): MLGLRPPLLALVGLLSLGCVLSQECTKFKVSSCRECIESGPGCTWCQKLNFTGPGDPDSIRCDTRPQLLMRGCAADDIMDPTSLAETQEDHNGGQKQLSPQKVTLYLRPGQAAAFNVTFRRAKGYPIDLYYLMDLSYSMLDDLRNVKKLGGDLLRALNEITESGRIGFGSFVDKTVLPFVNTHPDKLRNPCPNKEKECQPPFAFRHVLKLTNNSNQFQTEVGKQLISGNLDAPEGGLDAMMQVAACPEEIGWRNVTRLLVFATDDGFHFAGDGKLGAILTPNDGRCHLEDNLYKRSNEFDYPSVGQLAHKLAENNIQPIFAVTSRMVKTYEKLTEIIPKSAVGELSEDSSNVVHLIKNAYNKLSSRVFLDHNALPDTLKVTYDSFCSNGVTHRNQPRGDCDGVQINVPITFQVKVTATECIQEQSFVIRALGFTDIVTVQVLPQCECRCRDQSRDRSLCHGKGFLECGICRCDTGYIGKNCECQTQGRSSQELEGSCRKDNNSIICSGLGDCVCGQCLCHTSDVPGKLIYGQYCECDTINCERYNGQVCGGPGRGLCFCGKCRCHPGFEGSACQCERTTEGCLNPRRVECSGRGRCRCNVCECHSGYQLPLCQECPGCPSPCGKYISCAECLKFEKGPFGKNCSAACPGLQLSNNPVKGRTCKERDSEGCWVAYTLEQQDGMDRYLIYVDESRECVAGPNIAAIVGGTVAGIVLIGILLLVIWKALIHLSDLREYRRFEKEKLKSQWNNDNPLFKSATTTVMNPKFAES
CYP2C19 inhib: human CYP2C19 inhibition; inhibition, % at 5 µM; CYP2C19 Supersomes, luciferin-H EGE luminescence, 30 min; actives 21% (n = 96,000);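 active = CYP2C19 inhibition above a set limit at 5 µM in the primary screen, cut at about 50% in these data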;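 also: plate controls were negative control wells for no effect and 2.5 mM tranylcypromine positive control for full effect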
CYP2C9 activ: increases human cytochrome P450 2C9 activity. AID 1024. activation factor at 5 µM. P11712. recombinant CYP2C9, luciferin-H conversion, luminescence; active compounds read high; factor 1 = untreated enzyme, 0 = blocked. actives 1.4% (n = 96,000);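 active = activation factor of 2 or more for CYP2C9 at a 5 µM dose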;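 also: 0 = sulfaphenazole-blocked wells and 1 = vehicle-only wells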
CYP2C9 inhib: inhibitors of human CYP2C9 | P11712 | CYP2C9 Supersomes, luciferin-H conversion, luminescence | inhibition, % at 5 µM | actives 20% (n = 96,000);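 active = blocking of liver enzyme CYP2C9 beyond about 50% at 5 µM, limit read from the data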
CD11b adhes inh: blocks human CD11b/CD18 adhesion to fibrinogen | P05107+P11215 | K562 CD11b/CD18 adhesion to fibrinogen, ATPlite luminescence; Mn2+ added to activate the integrin | inhibition, % at 10 µM | actives 0.54% (n = 93,000) | AID 1497;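 active = primary inhibition of 50% or more at 10 µM, then 40% or more on retest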
* = called active by the depositor; nt = no result shown. This is a sample that favours compounds with a hit; in the whole collection about 28% have one here.

SMILES	CYP2C19 activ	CD11b adhes enh	CYP2C19 inhib	CYP2C9 activ	CYP2C9 inhib	CD11b adhes inh
Cc1cc(N2CCN(c3ccccc3)CC2)nc(-c2ccccc2O)n1	1	-1	4	0.9	7	20
CC(=O)c1cccc(N(CC(=O)Nc2ccc(F)cc2F)S(C)(=O)=O)c1	0.2	0	76*	0.9	11	-3
Cn1c(=O)c2c(-c3ccc(C(C)(C)C)cc3)n(N3CCOCC3)cc2n(C)c1=O	0.9	-3	9	1.1	-8	53
COc1ccc(-n2c(SCC(=O)Nc3ccc4c(c3)OCO4)nc3ccccc3c2=O)cc1	0.1	1	92*	0.1	91*	7
CN(C)S(=O)(=O)c1cccc(NC(=S)Nc2ccc(Cl)cc2Cl)c1	0.3	-8	71*	0.3	67*	99*
CC(=O)Nc1coc2ccc(Br)cc12	1	-3	2	0.9	10	0
O=C(N/N=C/c1ccco1)C1CC1(c1ccccc1)c1ccccc1 (centres undefined)	nt	-1	nt	nt	nt	-2
CN1CCN(S(=O)(=O)c2ccc3c4c(cccc24)C(=O)N3)CC1	0.4	-1	55*	1.9	-88	-11
O=C(CSc1nnc(C2CC2)n1Cc1ccccc1)NCc1ccccc1	0.7	-3	26	0.8	18	-1
Cc1ccc(N(CC(=O)NCc2ccc3c(c2)OCO3)S(=O)(=O)c2c(C)noc2C)cc1	0	-5	98*	0.4	57*	-4
Cc1cccc(OCCc2nnc(N)s2)c1C	1	1	-1	1.1	-5	-8
O=C(O)Cn1c(SC2CCCCC2)nc2ccccc21	0.9	-2	7	0.9	13	-7
Cc1ccc(C)c(NC(=O)CSc2nnc(-c3ccccc3)o2)c1	0.4	-3	56*	0.8	24	2
Cc1ccc(NC(=O)CNc2ccc(Cl)cc2F)cc1	nt	-3	nt	nt	nt	1
CCNC(=S)N/N=C/c1ccc(OCC(=O)Nc2ccc(C)cc2)cc1	1	-3	2	1	2	-5
COc1ccc(OC)c(CNC(=O)C2CCN(S(=O)(=O)N3CCCC3)CC2)c1	1	1	2	1.2	-20	-6
CCOC(=O)Cc1csc(NC(=O)CCN2C(=O)c3ccccc3C2=O)n1	0.3	-1	69*	0.2	76*	10
Cc1ccc(Oc2ncccc2/C=N/OCc2ccc(Cl)c(Cl)c2)cc1	1.2	-1	-15	1.2	-17	-4
CCn1c(SCC(=O)OC2CCCCC2)nnc1-c1ccncc1	0.1	2	88*	0.6	41	-11
Cc1sc(NC(=O)c2ccco2)c(CN2CCN(c3ccc(F)cc3)CC2)c1C	0.5	2	55*	0.5	48	-49
O=C(NC(c1ccccc1)c1ccccc1)C1CCCN(S(=O)(=O)c2cnc[nH]2)C1 (centres undefined)	0.7	-5	31	0.2	76*	-1
COCCNC(=O)CCc1nc(-c2ccccc2)no1	1	nt	1	1	-3	nt
COc1ccc(C(=O)NC2CCCCCC2)cc1S(=O)(=O)N1CCCc2ccccc21	1	0	-2	0.9	11	20
COc1ccccc1CNS(=O)(=O)c1ccc2[nH]cc(C(=O)O)c(=O)c2c1	1.1	nt	-7	1.1	-6	nt
CONC(=O)Nc1ccccc1[N+](=O)[O-]	nt	4	nt	nt	nt	-3
SMILES	CYP2C19 activ	CD11b adhes enh	CYP2C19 inhib	CYP2C9 activ	CYP2C9 inhib	CD11b adhes inh
COc1ccc2nc(NC(=O)CN3CCOCC3)sc2c1	1	-1	-3	0.7	26	0
Cc1ccc(N/C(CSC(N)=O)=N\S(=O)(=O)c2ccc(C)cc2)cc1	0.8	-2	17	1.9	-88	-8
CC1(C)Cc2c(C#N)c(N3CCCC3)nc(-c3ccco3)c2CO1	0.5	-2	51*	0.1	91*	-2
Cc1nn(-c2ccccc2)c(OC(=O)c2cccs2)c1S(=O)(=O)c1ccc([N+](=O)[O-])cc1	0.5	-2	47	0	99*	30
Cc1nnc(SCC(=O)NCc2ccco2)n1Cc1ccccc1	1.1	-6	-5	1.1	-5	1
Cc1cccc(NC(=O)Cn2c(=O)oc3ccccc32)c1	0.4	-2	58*	0.9	6	-5
COc1ccc(C(=O)Nc2cccc(OC)c2)cc1	0.5	0	48	0.8	18	6
CCOc1ccc(CN2C(=O)c3ccccc3C2C(=O)NCc2cccnc2)cc1 (centres undefined)	0.7	0	26	0.7	28	-29
c1ccc(-n2nnnc2SCc2ccccn2)cc1	0.1	-2	88*	0.7	28	-9
O=C(NCc1ccncc1)Nc1ccc(Cl)cc1Cl	0.1	nt	90*	0.2	83*	nt
COC(=O)CC(NC(=O)c1ccc(C)cc1)c1ccccc1 (centres undefined)	0.3	-1	69*	0.6	39	19
Cn1c(=O)c2c(nc(SCCCO)n2Cc2ccccc2Cl)n(C)c1=O	0.7	3	34	0.5	54*	-33
O=C(NCC1CC1)c1ccc(Nc2nc3ccc(Br)cc3[nH]2)cc1	0.7	-4	32	0.3	69*	-3
Cc1cc(C(=O)Cn2nnc3ccccc3c2=O)c(C)n1-c1c(C)n(C)n(-c2ccccc2)c1=O	1	0	2	0.8	23	2
CCCOc1ccc(C(=O)Nc2c[nH]c(=O)[nH]c2=O)cc1	nt	-5	nt	nt	nt	-1
NNc1nnc(-c2ccccc2)c(-c2ccccc2)n1	0.1	2	88*	0.2	79*	-8
CN(CCCNS(=O)(=O)c1cccc2cccnc12)Cc1ccccc1	0.6	4	37	2.5*	-147	21
Cc1cccc(N2C(=O)CSC2c2cccnc2)c1 (centres undefined)	0.7	-2	26	1	4	-7
Cn1cnnc1Sc1cc(N2CCN(S(=O)(=O)c3ccc(Cl)c(Cl)c3)CC2)ccc1[N+](=O)[O-]	0	-4	100*	0.1	89*	4
CC(C)CCN(C)C1CCN(S(=O)(=O)c2ccc(F)cc2)CC1	1	3	3	0.9	7	-12
CCn1cc(C(=O)O)c(=O)c2cc(Br)ccc21	1.1	-3	-8	1.2	-21	-12
COC(=O)C(C)N(C(=O)c1ccc(Cl)cc1)c1c(C)cccc1C (centres undefined)	0.6	2	36	0.7	32	-11
COc1ccc2[nH]c(=O)c(CN(CCc3ccccc3)Cc3nnnn3CC3CCCO3)cc2c1 (centres undefined)	0.3	-4	68*	0.9	14	7
COc1cc(C(=O)NC2=NCCS2)ccc1OCc1c(C)noc1C	0.5	-3	46	0.4	60*	-12
